The supplement of paper PMC13380429
Where a name gives a salt, the structure may show the parent alone.

Tested on: Vero E6 infected with SARS-CoV-2
Test: morphology score (similarity to uninfected cells); higher = more like uninfected cells
Details: 24 h

Compound	morphology score
CC[C@H]1CN2CCc3cc(OC)c(OC)cc3[C@@H]2C[C@@H]1C[C@H]1NCCc2cc(OC)c(OC)cc21 [emetine] (0.833333 µM)	-0.193
CN(C)CC/C=C1\c2ccccc2CSc2ccccc21 [dosulepin] (10 µM)	0.188
CC(C)Oc1ccc(-c2nn([C@@H](C)c3oc4ccc(F)cc4c(=O)c3-c3cccc(F)c3)c3ncnc(N)c23)cc1F (10 µM)	0.0291
Nc1ncnc2c1ncn2[C@@H]1O[C@H](COP(=O)(O)OP(=O)(O)OP(=O)(O)OP(=O)(O)OC[C@H]2O[C@@H](n3cnc4c(N)ncnc43)[C@H](O)[C@@H]2O)[C@@H](O)[C@H]1O [diadenosine-tetraphosphate] (10 µM)	0.0713
O=S(=O)(O)NC1CCCCC1 [cyclamic-acid] (10 µM)	0.146
COc1c(C)c(C(=O)c2ccc(N)c(C(=O)O)c2)n2ccccc12 (10 µM)	0.0882
Cc1ncc(CO)c(/C=N/NC(=O)c2ccncc2)c1O [pyridoxal-isonicotinoyl-hydrazone] (10 µM)	-0.0797
CC1=C(/C=C/C(C)=C/C=C/C(C)=C/CO)C(C)(C)CCC1 [retinol] (10 µM)	-0.0178
CO[C@H]1CC[C@H](N2C(=O)CNc3ncc(-c4ccc(C(C)(C)O)nc4)nc32)CC1 (0.833333 µM)	0.21
CC(=O)Oc1ccccc1C(=O)Oc1ccccc1C(=O)O [acetylsalicylsalicylic-acid] (10 µM)	0.0259
Clc1ccc([C@]23CNC[C@H]2C3)cc1Cl [amitifadine] (10 µM)	0.0575
N=C(N)c1ccc(N2CCN(C3CCN(CC(=O)O)CC3)CC2)cc1 (10 µM)	-0.0825
CCCCn1c(=O)c2[nH]c(C34CC5CC(CC3C5)C4)nc2n(CCCO)c1=O (10 µM)	-0.0475
C=C(C)[C@@H]1CC[C@]2(C(=O)O)CC[C@]3(C)[C@H](CC[C@@H]4[C@@]5(C)CC[C@H](OC(=O)CC(C)(C)C(=O)O)C(C)(C)[C@@H]5CC[C@]43C)[C@@H]12 [bevirimat-dimeglumine] (10 µM)	-0.0115
CCC[C@@H]1CC(=O)N([C@@H](CC)C(N)=O)C1 [Brivaracetam] (10 µM)	0.0266
CC(C)C[C@H](NC(=O)[C@@H]1CCCN1)C(=O)NCC(N)=O [prolylleucylglycinamide] (10 µM)	0.103
C[C@H]1[C@H](C)CC[C@]2(C(=O)O)CC[C@]3(C)C(=CC[C@@H]4[C@@]5(C)C[C@@H](O)[C@H](O)C(C)(C)[C@@H]5CC[C@]43C)[C@H]12 [corosolic-acid] (10 µM)	-0.302
COc1ccc(Oc2c(Cl)cnn(C3c4ccccc4-c4ccccc43)c2=O)cc1 (10 µM)	0.0752
CC(C)(C)/[N+]([O-])=C/c1ccc(S(=O)(=O)O)cc1S(=O)(=O)O (10 µM)	0.00191
Cc1cc(C)n(-c2cccc([C@H](CC(=O)O)CN3CC[C@@H](CCc4ccc5c(n4)NCCC5)C3)c2)n1 [integrin-antagonist-1] (10 µM)	-0.102

Compound	morphology score
CNCCn1c(=O)c2cc(OC)c(OC)cc2c2cnc3cc4c(cc3c21)OCO4 (10 µM)	-0.381
CC(C)N(CCNC(=O)CN1CCCC1=O)C(C)C [pramiracetam] (10 µM)	-0.0542
CCn1cc(C(=O)O)c(=O)c2cc(F)c(N3CCNCC3)cc21 [norfloxacin] (10 µM)	0.204
C[C@@H]1COC(Nc2ccc3ncnc(Nc4ccc(OCc5nccs5)c(Cl)c4)c3c2)=N1 (10 µM)	-0.156
CCCC[C@H](NC(=O)[C@@H]1[C@@H]2[C@H](CN1C(=O)[C@@H](NC(=O)NC1(CS(=O)(=O)C(C)(C)C)CCCCC1)C(C)(C)C)C2(C)C)C(=O)C(=O)NC1CC1 [narlaprevir] (10 µM)	0.157
C[C@H](CCC(=O)O)[C@H]1CC[C@H]2[C@@H]3[C@H](O)C[C@@H]4C[C@H](O)CC[C@]4(C)[C@H]3C[C@H](O)[C@]12C [cholic-acid] (10 µM)	0.0109
CC(C)(N)CC12CC3CC(CC(C3)C1)C2 [somantadine] (10 µM)	0.178
O=C(NC1(c2ccccc2)CC1)c1c(CN2CCC(N3CCCCC3)CC2)c(-c2cccc(C(F)(F)F)c2)nc2cc(Br)ccc12 (0.833333 µM)	-0.235
CN(C)CC/C=C1/c2ccccc2COc2ccc(CC(=O)O)cc21 [Olopatadine hydrochloride (Opatanol)] (10 µM)	0.105
C=CC(=O)Nc1cc(Nc2nccc(-c3c[nH]c4ccccc34)n2)c(OC)cc1N(C)CCN(C)C (0.833333 µM)	-0.245
Nc1nc2ccc(Cl)cc2c2nc(-c3ccco3)nn12 (10 µM)	0.125
CCCCCCCCCC(=O)OCCN1CCN(CCCN2c3ccccc3Sc3ccc(C(F)(F)F)cc32)CC1 [fluphenazine-decanoate] (10 µM)	-0.147
CS(=O)(=O)c1ccc(-c2nnc(/C=C/c3nnc(-c4ccc(C#N)cc4)o3)n2-c2ccccc2Cl)nc1 (10 µM)	0.0833
CC[C@@H](C)CNCC(=O)N1CCc2sccc2[C@@H]1COc1cccc(C)c1 (10 µM)	0.447
COC(=O)c1cnn(-c2ccc(F)cc2F)c1/C=N/NC(=S)NC(C)(C)C (10 µM)	0.433
Cc1ccc2c(Br)cc(Br)c(OC(=O)c3ccccc3)c2n1 [broxaldine] (0.833333 µM)	0.246
COc1cc(C(=O)NC2CCCNC2)cc(OC)c1OC (stereo not given) [troxipide] (10 µM)	-0.014
Nc1nc(=O)[nH]cc1F [flucytosine] (10 µM)	-0.016
Oc1ccnc2cc(Cl)ccc12 [chloroxoquinoline] (10 µM)	0.159
CN1CCN(c2nc(C3=C(c4c[nH]c5ccccc45)C(=O)NC3=O)c3ccccc3n2)CC1 [sotrastaurin] (10 µM)	0.0619
